NS1 inh: blocks influenza NS1 protein function; Potency, µM (highest dose often 46.1 µM); 270,000 tested, 0.4% active; AID 2326; calls by dose curve; note: actives are rising curves; nearly all actives have a fitted effect of over 50% in size
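S. cerevisiae expressing influenza A NS1, grown in glucose, washed, then diluted 1:100 into pH 6.0 -URA galactose medium with 23 nl compound. Growth recovery read as OD600; NS1-free strain serves as control.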
CHX counter: affects cycloheximide protein synthesis inhibition readout, counter-screen; cell reporter, cycloheximide protein synthesis inhibition counterscreen; max response, %; 300,000 tested, 12% active; in the data active = max response mostly above about 13%, no sharp cut-off; inactive = mostly below about 14%; note: read at 38.3 µM for the half of the compounds with a filed dose
Shiga inhibitor: Shiga toxin inhibition. inhibition, % at 38.7 µM. Vero cells, Shiga toxin protein synthesis inhibition reporter. 290,000 tested, 9.2% active; in the data active = inhibition mostly above about 28%, no sharp cut-off; inactive = mostly below about 43%
Pf growth 48h: inhibits P. falciparum growth in the first generation, 48 h; 310,000 tested, 5.9% active; Potency, µM (top dose mostly 28.7 µM), actives largely listed as inhibitors; AID 504832; P. falciparum luciferase growth in erythrocytes, 48 h
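Here the parasites carry a stable luciferase gene and grow inside erythrocytes in Albumax-based RPMI medium with compound for one erythrocytic cycle. Activity is scored as loss of luminescent signal.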
Pf growth 96h: P. falciparum growth inhibition at 96 hour, primary screen for plastid delayed-death inhibitors | P. falciparum luciferase reporter growth, 96 h | Potency, µM (top dose mostly 28.7 µM), usual class: inhibitors | 320,000 tested, 6.9% active | AID 504834
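Plates of compound plus infected erythrocytes (2% hematocrit, 0.05% parasitemia final) incubate 96 hours, 37 C, 5% CO2. Detection reagent added; reduced luminescence from the parasites' luciferase reporter flags inhibition.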
Large screens that a line does not name were inactive. Hits are enriched below; roughly 21% of the tested compounds scored in any of these assays. Unless noted, calls come from the whole dose curve; as a rule, active = well fitted inhibition curve with a large enough effect; inconclusive = small, poorly fitted or top-dose-only effect, or another doubt; inactive = no such curve, though single readings can be large or run the other way.

COCCN(Cc1ccccc1)C(=S)Nc1ccc(Cl)cc1	none (no result: NS1 inh)
O=C(c1cccc(Cl)c1)C1CCCN(Cc2ccc(N3CCNC3=O)cc2)C1 (configuration not stated)	Pf growth 48h inconclusive, Pf growth 96h 9.3µM
Cc1ccc(NC(=O)CSc2nccn2Cc2ccccc2)cc1C	CHX counter 48
Cc1cc(/C=C2\NC(=O)NC2=O)c(C)n1-c1cccnc1	none
O=C(O)c1ccc(S(=O)(=O)NCc2ccc3c(c2)OCO3)cc1	none
CC(C)CNS(=O)(=O)c1ccc(CCC(=O)Nc2ccc3c(c2)OCO3)cc1	Pf growth 96h 4.1µM
CCC(NC(=O)c1ccccc1NC(=O)c1ccco1)C(=O)NNC(=O)c1ccc(OC)cc1 (configuration not stated)	none
O=C(c1ccc(Cl)cc1)C1CCCN(Cc2ccc3nonc3c2)C1 (configuration not stated)	Pf growth 96h 10µM
N#Cc1ccccc1NC(=O)CSc1nccn1CCc1ccccc1	CHX counter 37, Shiga inhibitor 78
O=C(c1ccc(C(F)(F)F)cc1)C1CCCN(C(=O)CCc2ccncc2)C1 (configuration not stated)	Pf growth 48h inconclusive, Pf growth 96h inconclusive
CC(=O)C(Cc1ccc(Cl)nc1)Cc1ccc(Cl)nc1	Pf growth 96h inconclusive
COc1cc2c3nnc(-c4ccc(F)cc4)c-3cn(Cc3ccccc3F)c2cc1OC	Pf growth 48h 0.37µM, Pf growth 96h 0.74µM (no result: NS1 inh)
COC(=O)C1=C(C)NC(=O)/C1=C\c1cc(C)n(-c2ccccc2C)c1C	Pf growth 96h 9.3µM (no result: Pf growth 48h)
CC(NC(=O)c1ccco1)C(=O)O (configuration not stated)	none (no result: NS1 inh, CHX counter, Shiga inhibitor)
Cc1ccc(-n2nc3c(c2NC(=O)C(C)C)CS(=O)(=O)C3)cc1	none
O=C(Cn1[nH]c(=O)c2ccccc2c1=O)NNC(=O)c1ccccc1	none
COC(=O)Cc1ccc(OCc2ccc(Cl)nc2)cc1	CHX counter 37, Shiga inhibitor 52
CC(=O)c1ccc(NC(=O)CSc2nccn2CCc2ccccc2)cc1	CHX counter 33, Shiga inhibitor 88 (no result: Pf growth 96h)
COC(=O)C1=C(C)NC(=O)/C1=C\c1cc(C)n(-c2c(C)cccc2C)c1C	Pf growth 96h 2.6µM (no result: Pf growth 48h)
O=C(NCc1ccccc1)NC1(C(=O)N2CCOCC2)CCCCC1	none
CCOC(=O)c1ccc(NC(=O)CSc2nnc(COc3ccccc3)n2C)cc1	Pf growth 48h inconclusive (no result: Pf growth 96h)
CCCN1C2CCCC1CC(NC(=O)c1cc(OC)cc(OC)c1)C2 (configuration not stated)	Pf growth 48h inconclusive, Pf growth 96h inconclusive
COc1ccc(C(=O)N2CCCC(Nc3ccc(F)cc3)C2)c(OC)c1 (configuration not stated)	none
COc1cc(CN2CCCC(C(=O)c3ccc(C(C)(C)C)cc3)C2)cc(OC)c1O (configuration not stated)	CHX counter 18, Pf growth 48h 6.6µM
CC(=O)Nc1ccc(NC(=O)CSc2nccn2Cc2ccccc2)cc1	none
CC(C)c1ccc(S(=O)(=O)NCc2ccc3c(c2)OCO3)cc1	Pf growth 96h 10µM
CCOC(=O)c1ccc(NC(=O)CSc2nccn2C)cc1	CHX counter 39
COc1cccc(C(=O)C2CCCN(Cc3ccc(F)cc3)C2)c1 (configuration not stated)	Pf growth 48h inconclusive
Nc1n[nH]c(-c2ccc(F)cc2)n1	none
Cc1cccc(N2CCN(C(=O)COc3ccc4c(c3)CCC4)CC2C)c1 (configuration not stated)	none (no result: NS1 inh, CHX counter, Shiga inhibitor)
Cn1ccnc1SCC(=O)Nc1ccc2c(c1)OC(F)(F)O2	CHX counter 15 (no result: NS1 inh)
COc1ccc2[nH]c3c(c2c1)CCn1c-3nc2ccccc2c1=O	CHX counter 38, Shiga inhibitor 97, Pf growth 96h inconclusive
NS(=O)(=O)c1ccc(NC(=O)Nc2ccc(S(N)(=O)=O)cc2)cc1	none
O=C(Nc1ccc(S(=O)(=O)NCc2ccccc2)cc1)Nc1ccc2c(c1)OCO2	CHX counter 28, Shiga inhibitor 81
Cn1c(SCC(=O)NNC(=O)Cc2ccccc2)nc2ccccc2c1=O	none (no result: NS1 inh)
CSc1n[nH]c(-c2ccc(C(F)(F)F)cc2)n1	CHX counter 41, Shiga inhibitor 107
COc1ccc2nc3c(cc2c1)Cn1c-3nc2ccccc2c1=O	none (no result: NS1 inh, Pf growth 48h, Pf growth 96h)
Cc1cccc(C)c1-n1c(C)cc(/C=C2\NC(=O)NC2=O)c1C	Pf growth 48h 12µM, Pf growth 96h 12µM
O=C(c1ccc(C(F)(F)F)cc1)C1CCCN(Cc2ccncc2)C1 (configuration not stated)	Pf growth 48h 12µM
Cc1ccc(NC(=O)CSc2nccn2C)cc1F	Pf growth 96h inconclusive
Cc1ccc2oc3c(c(=O)c2c1)C(c1cccs1)N(CCCN(C)C)C3=O (configuration not stated)	NS1 inh inconclusive, CHX counter 39, Shiga inhibitor 48, Pf growth 48h inconclusive
COC(=O)C1=C(C)NC(=O)/C1=C\c1ccc2c(c1)OCO2	CHX counter 34, Pf growth 48h inconclusive, Pf growth 96h inconclusive
CCNS(=O)(=O)c1ccc(NC(=O)Nc2ccc3c(c2)OCO3)cc1	CHX counter 30
CCCOc1ccc(Cn2c(=O)oc3ccc(C)cc32)cc1	Pf growth 96h inconclusive
NC(=O)c1cnn2c(C(F)(F)F)cc(-c3ccc(F)cc3)nc12	Pf growth 48h inconclusive, Pf growth 96h inconclusive
NC(=O)CCC(=O)N1CCCC(C(=O)c2ccc(C(F)(F)F)cc2)C1 (configuration not stated)	Pf growth 96h 13µM
CN1C(=O)c2ccccc2N(C)C1c1ccc2c(c1)OCO2 (configuration not stated)	Pf growth 48h 10µM
NS(=O)(=O)c1ccc(NC(=O)Nc2ccc3c(c2)OCO3)cc1	CHX counter 41, Shiga inhibitor 96, Pf growth 48h inconclusive, Pf growth 96h inconclusive
N#Cc1ccccc1NC(=O)CSc1nnc(-c2ccccc2)n1-c1ccccc1	Pf growth 48h inconclusive
COC(=O)c1ccc(C2c3c(oc4cc(C)c(C)cc4c3=O)C(=O)N2CCCN(C)C)cc1 (configuration not stated)	Pf growth 48h 5.2µM
COc1cc(CN2CCCC(C(=O)c3sccc3C)C2)cc(OC)c1O (configuration not stated)	Pf growth 96h inconclusive
CC(=O)c1ccc(NC(=O)CSc2nccn2C)cc1	CHX counter 11, Shiga inhibitor 66
CC1CCCN(C(=O)C2CCN(CC(C)c3ccccc3)CC2)C1 (configuration not stated)	none
COc1ccc(-c2cc3nc(-c4ccccc4)cc(N4CCC(O)CC4)n3n2)cc1	Pf growth 48h 10µM
CCOC(=O)c1cc(C)sc1NC(=O)CSc1nccn1C	CHX counter 50, Shiga inhibitor 111
Cc1cc(Oc2nnnn2-c2ccccc2)ccc1Cl	CHX counter 30 (no result: Pf growth 48h)
COc1ccc(-c2cc3nc(-c4ccccc4)cc(N4CCCC(O)C4)n3n2)cc1 (configuration not stated)	Pf growth 48h 8.3µM
COc1cc2c3nnc(-c4ccccc4)c-3cn(Cc3ccccc3F)c2cc1OC	Pf growth 48h inconclusive, Pf growth 96h inconclusive (no result: NS1 inh)
